Compound activity from PubChem.
D1 antagonist: antagonists of human D1 dopamine receptor; P21728; HEK293 TREx D1 cells, calcium flux, dopamine EC80; active compounds read low; activity change, negative = inhibition, % at 10 µM; hit rate 3.2% among 360,000; AID 504652; in the data active means activity change below about -30%; further: on the % scale 0 is the no-effect control and ±100 the full control effect
Target sequence (P21728 whole entry, looked up): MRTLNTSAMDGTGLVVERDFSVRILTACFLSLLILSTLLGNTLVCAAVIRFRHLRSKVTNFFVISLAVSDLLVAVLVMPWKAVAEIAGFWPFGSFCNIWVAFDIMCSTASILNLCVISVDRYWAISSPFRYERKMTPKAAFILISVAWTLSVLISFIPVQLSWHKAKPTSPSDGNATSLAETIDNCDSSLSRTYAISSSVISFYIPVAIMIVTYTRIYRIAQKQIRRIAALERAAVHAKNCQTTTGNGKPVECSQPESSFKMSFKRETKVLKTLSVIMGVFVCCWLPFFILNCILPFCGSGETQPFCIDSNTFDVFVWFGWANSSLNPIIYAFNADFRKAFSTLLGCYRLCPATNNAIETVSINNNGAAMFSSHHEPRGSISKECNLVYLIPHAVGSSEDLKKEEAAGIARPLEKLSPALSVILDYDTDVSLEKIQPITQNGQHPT
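Using tetracycline-induced force-coupled D1 Hek293 cells and a calcium dye, signals were followed for 180 s after compound, then for 180 s after EC80 dopamine, to detect inhibitors.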
TRHR PAM: allosterically enhances the human TRH receptor | P34981 | TRHR cells, fluo-8 calcium fluorescence, EC20 TRH enhancement | enhancement, % at 2 µM | hit rate 0.66% among 360,000; in the data active means enhancement above about 30%; further: 0% is about no effect
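TRHR-expressing cells loaded with fluo-8 calcium dye were read kinetically (ex 480/em 530) during compound addition, then stimulated with an EC20 of TRH (10 nM final). Enhancement of the Gq-mediated intracellular calcium response was scored.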
GRP78 ERSR act: inducers of ER stress response in human glioma cells; U87-MG GRP78 promoter luciferase reporter, 16 h; Potency, µM, without a hit: top-dose activation, most hits filed as activators; hit rate 0.02% among 420,000; active means well fitted activation curve with a large enough effect; further: potency means the concentration at half of the fitted maximal effect; series mostly up to about 76 µM; % of control where 0% means no effect; nearly all actives have a fitted effect of over 35% in size
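Stably transfected U87-MG glioma cells carrying a GRP78-based luciferase sensor; 16 h compound incubation. Luminescence end-point read 10 min after Bright-Glo addition at room temperature.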
D1 agonist: activates the human D1 dopamine receptor. P21728. activation, % at 2 µM. AID 504660. hit rate 1% among 360,000. HEK293 T-REx D1 cells, calcium flux, agonist mode; further: 0% is about no effect
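Inducible HEK293 T-REx D1 cells, force-coupled to calcium signalling, were plated at 4000 cells/well with tetracycline and held overnight at 30 C. After no-wash calcium dye loading, compound-evoked calcium rise over 180 s flagged agonists.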
D1 PAM: potentiators of human D1 dopamine receptor; P21728; HEK293 TREx D1 cells, calcium flux, dopamine EC20 potentiation; potentiation, % at 10 µM; hit rate 0.036% among 360,000; AID 504651; in the data active means potentiation above about 30%; further: 0% is about no effect
TRHR agonist: agonists of human TRH receptor. TRHR cells, calcium flux fluo-8, FDSS agonist mode. activation, % at 2 µM. hit rate 0.18% among 360,000; further: 0% is about no effect
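TRHR-expressing cells, plated overnight in medium with 10% serum, were loaded with fluo-8 calcium dye at room temperature. After a 10 s baseline, library compound was pin-added and calcium release was recorded kinetically (ex 480/em 530) as agonist response.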
* = called active by the depositor; . = no result shown. Only some compounds are listed: those with a hit (about 4% of all), similar ones and a draw of the others. Unless noted, no stated cut-off is given here; in the data, active means activation above about 30%; inactive means the rest.

SMILES	D1 antagonist	TRHR PAM	GRP78 ERSR act	D1 agonist	D1 PAM	TRHR agonist
CN1CCN(c2ccc(NC(=O)c3ccccc3Br)cc2)CC1	-0.1	1.7	6.9%	3.2	-16.3	1.2
COC(=O)c1ccc(N=C2SCC(=O)N2C)cc1	-8.6	37.3*	-4.3%	1.4	-18.1	0.1
O=c1c(Cl)c2oc3ccccc3nc-2c2ccccc12	49.3	12.8	0.8%	74.9*	-0.5	18.3
O=C(C1CC(=O)N(c2ccc3c(c2)OCCO3)C1)N1CCN(c2ccccc2)CC1 (configuration not stated)	-28.0	1.4	-6.7%	0.0	-5.3	-0.3
COC(=O)c1ccc(OCC(O)CN2CCN(CC(O)COc3ccc(C(=O)OC)cc3)CC2)cc1 (configuration not stated)	-22.2	3.7	-3.0%	12.7	-0.9	0.6
CCCCOc1ccc(-c2cnc3ccccc3n2)cc1	5.5	-7.8	-3.8%	4.2	-3.8	1.1
O=C(COC(=O)Cc1ccccc1F)Nc1ccc2c(c1)OCCO2	-27.4	10.7	-1.3%	5.2	-10.8	-0.2
NC(=O)C1(c2ccccc2)CCCN1C(=O)c1ccccc1Br (configuration not stated)	-18.7	35.9*	-1.5%	1.9	1.9	0.1
NC(=O)NC(=O)COC(=O)c1cccnc1Nc1ccccc1F	4.0	-5.1	-0.6%	5.1	0.2	-1.9
Fc1ccc(CNc2ccc(CNc3ncn[nH]3)cc2)cc1	-3.0	-2.8	-2.2%	3.8	-0.8	-0.1
CCOc1cc(C(=O)NC)cc(Br)c1OCc1ccccc1	-6.4	-6.8	-2.9%	2.0	-0.3	-1.4
COc1cc(C)nc(N(Cc2ccccc2)S(=O)(=O)c2ccccc2)n1	-3.4	-2.6	-1.6%	2.7	-7.8	-0.2
Cc1cccc2cc3c(N)c(C(=O)Nc4ccc(N5CCOCC5)cc4)sc3nc12	-7.6	8.6	-2.1%	24.5	-5.6	7.4
COc1ccccc1-c1cc2nc(C)c(CCC(=O)NCc3ccco3)c(C)n2n1	4.2	-1.7	-9.2%	1.8	-9.9	-1.1
COc1ccc(C(=O)Cn2nc(CNc3ccc(Br)cc3)[n+]3c2CCCCC3)cc1	-3.7	-2.3	-8.5%	5.3	0.1	-0.1
Nc1nonc1-n1nnc(C(=O)N/N=C/c2ccoc2)c1-c1ccccc1	17.4	10.1	-6.9%	35.4*	-7.0	1.2
COc1cccc(NC(=S)N(CCCN2CCOCC2)C(C)c2cc3cccc(OC)c3o2)c1 (configuration not stated)	-68.5*	-5.7	-2.5%	13.7	-12.3	-0.1
COc1ccc(-n2c(CN3CCN(c4ccc(F)cc4)CC3)nc3ccc([N+](=O)[O-])cc3c2=O)c(OC)c1	-1.2	10.3	1.3%	-1.8	7.7	0.1
Cc1nnc(SC(C)C(=O)Nc2ccc(Cl)cn2)n1Cc1ccccc1 (configuration not stated)	30.0	2.1	-4.2%	1.7	0.0	-0.2
O=[N+]([O-])c1ccccc1N/N=C/c1c[nH]c2ccccc12	-70.8*	-0.2	7.2%	5.6	-4.7	-0.6
COc1cccc(-n2c(=O)c3c(C)c(C(=O)N(C)C)sc3n(CC(=O)NCC3CCCO3)c2=O)c1 (configuration not stated)	-30.4*	-3.8	-1.9%	1.7	-15.1	0.0
CC(=O)c1ccc(N(CC(=O)NC2CCCC2)C(=O)CCC(=O)Nc2cc(C)on2)cc1	-36.4*	-2.1	-2.1%	0.8	-7.1	0.6
CCOC(=O)CN(C(=O)CSc1nnc(C)n1-c1ccccc1)c1ccccc1	-52.1*	-19.6	-2.9%	0.7	-4.0	-0.1
CC(Sc1nnc(CN2CCCC2)n1Cc1ccccc1)C(=O)Nc1ccccc1 (configuration not stated)	9.7	2.5	-5.0%	4.2	1.5	-0.4
O=C(Nc1cc(S(=O)(=O)N2CCCCC2)ccc1Cl)c1ccccc1NS(=O)(=O)c1ccc(F)cc1	-33.0*	-1.6	-8.1%	16.8	-3.1	2.7
SMILES	D1 antagonist	TRHR PAM	GRP78 ERSR act	D1 agonist	D1 PAM	TRHR agonist
CC(NC(=O)Nc1cccnc1)(C(F)(F)F)C(F)(F)F	10.5	0.1	-5.1%	2.2	-4.9	0.3
COc1ccccc1NC(=O)/C(C#N)=C/c1cccnc1	-30.8*	-5.3	-3.2%	-1.1	-6.3	0.2
O=C(O)C(c1ccccc1)c1ccccc1	.	.	-1.9%	.	.	.
COc1ccc(CN2CCN(S(=O)(=O)c3ccc(C)cc3)CC2)cc1OC	.	.	-2.8%	.	.	.
CC(C)NC(=O)NC(=O)COC(=O)c1cc(S(=O)(=O)N2CCCCC2)ccc1N1CCOCC1	4.3	-4.7	-3.0%	3.3	-1.2	-1.7
O=C(c1ccccc1)c1ccc2nc(-c3ccc(NC(=O)c4ccccc4Br)cc3)[nH]c2c1	-19.4	21.9	-3.0%	3.4	-3.2	17.9
O=c1cc(NS(=O)(=O)c2ccccc2)nc(SCc2ccc(Cl)cc2)[nH]1	-35.9*	2.9	-2.9%	18.0	-6.0	-0.5
O=C(Nc1ccccc1)Nc1ccc(Br)c(Cl)c1	-30.9*	-9.3	0.9%	25.7	-7.6	0.8
CCc1ccc2nc(SCC(=O)N(CC)CC)c(C#N)cc2c1	-45.6*	1.6	0.3%	1.0	-8.2	-0.1
Clc1ccc(CN2CCN(c3ncnc4scc(-c5cccs5)c34)CC2)cc1	41.5	2.7	-4.6%	5.4	12.6	0.5
CN1C(=O)C(C)(C)c2cc(S(=O)(=O)N3CCN(c4ccccc4)CC3)ccc21	-39.8*	-1.2	-2.7%	3.7	-1.6	-0.9
COc1ccccc1NC(=O)c1nnn(Cc2ccccc2)c1NC(C)=O	-48.0*	3.2	-4.2%	3.0	1.1	-0.9
CC(=O)Nc1ccc(N=Cc2c(O)c(C(=O)Nc3ccccc3)cc3ccccc23)cc1	-20.2	-0.6	-0.8%	185.9*	4.5	108.7*
Cc1ccc(CNC(=O)c2cc3c(=O)n(C)c4ccccc4c3n2C)o1	-44.6*	-4.0	-5.8%	-0.5	.	-0.6
CCOc1ccc(C(=O)Nc2cc(S(=O)(=O)Nc3ccccc3Cl)ccc2N2CCOCC2)cc1	-13.8	40.1*	-1.3%	6.1	-2.3	-1.2
O=C(NCc1ccco1)c1ccc2snnc2c1	-14.1	31.8*	3.4%	-0.7	-6.2	0.1
